# Measured values reported in the supplement of paper PMC12669032.
# Values without a mark were called inactive.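 Rule for the calls: active = AUC reduced over 20% with Padj below 0.05 in at least 2 of 3 replicates; inactive = otherwise.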
# Assays:
# Experiment in all cases: growth AUC relative to DMSO control (median of replicates) (fraction); higher = more growth (less inhibition), active = hit call of the paper
# Details in all cases: 20 µM; 24 h
# [1] = tested on: Coprococcus comes
# Outline: (§1)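 Starting at OD600 0.05, gut bacterial monocultures in mGAM were grown anaerobically at 37 °C with 20 µM compound (1% DMSO) under pierced gas-permeable seals. OD600 was read every hour for 24 h, and the lowest OD of each curve was set to 0. Area under the growth curve was normalised to the plate median of solvent-only wells, or to row and column medians on the industrial chemical plate, and the median of three biological replicates grown on separate days is given.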
# [2] = tested on: Escherichia coli ED1a
# Outline: as §1
# [3] = tested on: Escherichia coli IAI1
# Outline: as §1
# [4] = tested on: Eubacterium rectale
# Outline: as §1
# [5] = tested on: Fusobacterium nucleatum subsp. animalis
# Outline: as §1
# [6] = tested on: Lactobacillus gasseri
# Outline: as §1
# [7] = tested on: Lactobacillus paracasei
# Outline: as §1
# [8] = tested on: Odoribacter splanchnicus
# Outline: as §1
# [9] = tested on: Parabacteroides distasonis
# Outline: as §1
# [10] = tested on: Parabacteroides merdae
# Outline: as §1
# [11] = tested on: Roseburia intestinalis
# Outline: as §1
# [12] = tested on: Streptococcus salivarius
# Outline: as §1
Structure (SMILES),growth AUC [1],growth AUC [2],growth AUC [3],growth AUC [4],growth AUC [5],growth AUC [6],growth AUC [7],growth AUC [8],growth AUC [9],growth AUC [10],growth AUC [11],growth AUC [12]
Oc1cccc2ccccc12,0.96,0.994,0.982,0.957,0.988,0.976,1.02,0.975,0.983,0.997,0.952,0.986
Nc1cc(Cl)nc(C(=O)O)c1Cl,1.03,1.04,1.02,1.01,1.03,0.961,1.24,1.05,1.03,1.02,1.01,1.03
c1ccc2c(c1)ccc1ccccc12,0.965,1.01,1.01,1.01,0.985,0.994,0.999,1.01,1.04,1.01,0.993,0.997
CS(=O)(=O)c1ccc(C(=O)O)c(N)c1,1.05,1.02,1.01,1.05,1.08,1.13,1,1.02,1.04,1.01,1.07,1.03
CCOC(=O)C1CC(=O)C(=C(O)C2CC2)C(=O)C1 (stereo unspecified),1.02,0.972,1.01,0.961,1.01,1.01,0.937,0.976,0.984,1.03,1,0.988
O=[N+]([O-])c1ccc(O)cc1,0.973,1.01,0.994,0.994,0.979,0.985,0.987,1.01,0.99,0.99,1.14,1
CCN(Cc1c(F)cccc1Cl)c1c([N+](=O)[O-])cc(C(F)(F)F)cc1[N+](=O)[O-],0.784,0.982,0.986,0.896,0.937,0.896,1.03,1.03,0.934,0.903,0.864,0.926
CCOc1ccc(NC(=O)OC(C)C)cc1OCC,0.942,1.01,1.04,1.21,1.09,0.99,0.835,0.722 (active),0.989,0.998,1,0.975
CCc1cccc(C)c1N(COC(C)C)C(=O)CCl,1.03,1.05,1.01,1.04,0.961,0.99,1.07,1.1,1.04,0.982,1.01,1.01
CN(C)C(=O)Nc1cc(C(C)(C)C)on1,0.99,0.997,1.01,0.949,0.959,1.06,1,0.942,1.01,1,1.03,1
C=CCO/N=C(\CCC)C1=C([O-])CC(C)(C)C(C(=O)OC)C1=O.[Na+] (stereo unspecified),1.03,1.02,1.02,1.12,1.12,0.892,1.04,1.05,1.01,1.06,0.982,1.02
COC(=O)[C@@H](C)Oc1ccc(Oc2ncc(C(F)(F)F)cc2Cl)cc1,1.02,1.02,1.01,1.05,1.06,0.889,1.04,0.946,0.913,1.01,1,0.984
Cc1ccc(C)c(O)c1,0.988,0.996,1.01,0.958,0.988,1.02,0.953,1,0.991,1.03,0.996,1.09
CCCCCCCC/C=C\CCCCCCCCCCCC(=O)O,0.96,1.02,1.01,0.983,1.02,0.979,0.991,1,0.914,1.01,0.973,0.898
Clc1ccc(CSc2ccc(Cl)cc2)cc1,1.03,1,0.989,1.05,1.07,0.98,1.02,1.07,1,0.979,0.965,1.01
C#CCOc1cc(-n2nc(C(C)(C)C)oc2=O)c(Cl)cc1Cl,0.991,0.971,0.996,1.09,0.926,0.831,0.958,0.904,0.392 (active),0.951,0.909,0.963
CCOC(=O)NCCOc1ccc(Oc2ccccc2)cc1,0.954,1,0.976,0.956,0.943,1.03,0.949,0.931,0.932,0.974,0.984,0.976
CCc1cccc(C)c1N(C(=O)CS(=O)(=O)[O-])C(C)COC.[Na+] (stereo unspecified),0.948,0.954,0.941,1.05,0.881,0.91,1.02,0.908,0.925,0.941,0.925,0.878
CC(C)COC(=O)COc1cc(Cl)c(Cl)cc1Cl,1,1.01,0.998,1.02,1.01,0.91,1.08,0.969,0.971,0.946,1.01,0.958
COCCCNc1nc(NC(C)C)nc(SC)n1,0.963,1.01,0.986,0.914,0.904,1.04,0.943,0.954,1.01,0.992,0.995,0.969
CCSC(=O)COc1ccc(Cl)cc1C,0.981,0.973,0.986,1.03,1,0.874,1.08,0.901,1.05,0.992,0.969,0.915
CC(C)(CO)C(O)(CCc1ccc(Cl)cc1)Cn1cncn1 (stereo unspecified),0.989,1.03,0.999,1.1,1,0.88,1.04,0.979,0.88,0.985,0.935,0.987
NC(=S)Nc1cccc2ccccc12,0.974,0.96,0.959,1.03,0.924,0.888,0.946,0.983,1.05,0.915,0.917,0.886
